# The supplement of paper PMC10849652
# Targets with a hit are over-represented here; the source holds about 7,900 in all. About 0.6% of all pairs of compound and target were hits. Values without a mark were called inactive.
# What was measured:
# Assay in all cases: log2 fold change, soluble protein after heating vs DMSO (PISA); higher = thermal stabilisation; K562 cells, 10 uM, 30 min; active = over 0.2 and 3.5 SD of the protein, either way, in both replicates (recomputed)
# saracatinib = compound: CN1CCN(CCOc2cc(OC3CCOCC3)c3c(Nc4c(Cl)ccc5c4OCO5)ncnc3c2)CC1 [saracatinib]
# Outline: (§1)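 K562 cells at 2×10^6 cells/mL were treated with 10 μM compound for 30 min. Aliquots were heated for 3 min across 48°C-58°C, pooled, and extracted in PBS with 0.5% NP-40 at 4°C; soluble protein was the supernatant after 21,000xg for 90 min. Soluble protein was quantified by TMTpro 16plex LC-MS/MS with channel sums equalised, and reported as log2 fold change in thermal stability against DMSO controls, with values from duplicates.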
# sotrastaurin = compound: CN1CCN(c2nc(C3=C(c4c[nH]c5ccccc45)C(=O)NC3=O)c3ccccc3n2)CC1 [sotrastaurin]
# Outline: as §1
# alvocidib = compound: CN1CC[C@H](c2c(O)cc(O)c3c(=O)cc(-c4ccccc4Cl)oc23)[C@H](O)C1 [alvocidib]
# Outline: as §1
# Tubastatin A = compound: CN1CCc2c(c3ccccc3n2Cc2ccc(C(=O)NO)cc2)C1 [Tubastatin A]
# Outline: as §1
# [1] = compound: CNC(=O)C1=CC=CC=C1NC2=NC(=NC=C2Cl)NC3=C(C=C(C=C3)N4CCOCC4)OC
# Outline: as §1
# defactinib = compound: CNC(=O)c1ccc(Nc2ncc(C(F)(F)F)c(NCc3nccnc3N(C)S(C)(=O)=O)n2)cc1 [defactinib]
# Outline: as §1
# rucaparib = compound: CNCc1ccc(-c2[nH]c3cc(F)cc4c3c2CCNC4=O)cc1 [rucaparib]
# Outline: as §1
# [2] = compound: CNc1nc(-c2ccc3c(N)n[nH]c3c2)cc(N2C[C@@H](C(=O)NC3CCCCC3)CC[C@H]2C)n1
# Outline: as §1
# encorafenib = compound: COC(=O)N[C@@H](C)CNc1nccc(-c2cn(C(C)C)nc2-c2cc(Cl)cc(NS(C)(=O)=O)c2F)n1 [encorafenib]
# Outline: as §1
# [3] = compound: COC(=O)[C@H](CCSC)NC(=O)C1=C(C=C(C=C1)NC[C@H](CS)N)C2=CC=CC=C2
# Outline: as §1
# [4] = compound: COC1=CC=C(C=C1)CN2C=CC3=C2C=C(C=C3)C(=O)NO
# Outline: as §1
# filanesib = compound: CON(C)C(=O)N1N=C(c2cc(F)ccc2F)S[C@@]1(CCCN)c1ccccc1 [filanesib]
# Outline: as §1
# zotarolimus = compound: CO[C@H]1C[C@@H]2CC[C@@H](C)[C@@](O)(O2)C(=O)C(=O)N2CCCC[C@H]2C(=O)O[C@H]([C@H](C)C[C@@H]2CC[C@H](n3cnnn3)[C@H](OC)C2)CC(=O)[C@H](C)/C=C(\C)[C@@H](O)[C@@H](OC)C(=O)[C@H](C)C[C@H](C)/C=C/C=C/C=C/1C [zotarolimus]
# Outline: as §1
# idasanutlin = compound: COc1cc(C(=O)O)ccc1NC(=O)[C@@H]1N[C@@H](CC(C)(C)C)[C@](C#N)(c2ccc(Cl)cc2F)[C@H]1c1cccc(Cl)c1F [idasanutlin]
# Outline: as §1
# alisertib = compound: COc1cc(Nc2ncc3c(n2)-c2ccc(Cl)cc2C(c2c(F)cccc2OC)=NC3)ccc1C(=O)O [alisertib]
# Outline: as §1
# [5] = compound: COc1cc2nc(-c3cc(F)ccc3O)nc(N[C@@H]3CNC[C@H]3C(C)(C)O)c2cc1OC
# Outline: as §1
# gefitinib = compound: COc1cc2ncnc(Nc3ccc(F)c(Cl)c3)c2cc1OCCCN1CCOCC1 [gefitinib]
# Outline: as §1
# [6] = compound: COc1cccc2cc(-c3nc([C@H]4CC[C@H](C(=O)O)CC4)n4ncnc(N)c34)[nH]c12
# Outline: as §1
# lapatinib = compound: CS(=O)(=O)CCNCc1ccc(-c2ccc3ncnc(Nc4ccc(OCc5cccc(F)c5)c(Cl)c4)c3c2)o1 [lapatinib]
# Outline: as §1
# pictilisib = compound: CS(=O)(=O)N1CCN(Cc2cc3nc(-c4cccc5[nH]ncc45)nc(N4CCOCC4)c3s2)CC1 [pictilisib]
# Outline: as §1
# Sequence of UniProt Q8N5L8 (Q8N5L8 whole entry, looked up): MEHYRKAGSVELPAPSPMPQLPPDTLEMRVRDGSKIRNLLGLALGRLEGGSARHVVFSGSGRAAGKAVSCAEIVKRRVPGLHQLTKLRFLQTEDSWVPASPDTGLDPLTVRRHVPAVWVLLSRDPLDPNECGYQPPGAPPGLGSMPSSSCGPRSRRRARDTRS
# Sequence of UniProt P18754 (P18754 whole entry, looked up): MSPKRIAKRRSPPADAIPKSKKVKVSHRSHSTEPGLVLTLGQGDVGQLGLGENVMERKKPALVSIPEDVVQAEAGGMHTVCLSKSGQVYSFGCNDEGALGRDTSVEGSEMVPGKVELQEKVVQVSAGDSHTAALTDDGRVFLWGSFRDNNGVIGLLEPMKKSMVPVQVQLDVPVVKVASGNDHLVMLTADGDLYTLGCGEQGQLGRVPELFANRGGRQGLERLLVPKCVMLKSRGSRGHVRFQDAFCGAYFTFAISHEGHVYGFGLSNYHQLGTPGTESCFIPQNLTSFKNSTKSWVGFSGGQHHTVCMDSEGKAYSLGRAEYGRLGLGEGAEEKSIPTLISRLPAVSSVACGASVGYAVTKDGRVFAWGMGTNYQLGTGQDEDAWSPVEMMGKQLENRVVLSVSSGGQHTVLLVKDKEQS
# Sequence of UniProt Q9H4A4 (Q9H4A4 whole entry, looked up): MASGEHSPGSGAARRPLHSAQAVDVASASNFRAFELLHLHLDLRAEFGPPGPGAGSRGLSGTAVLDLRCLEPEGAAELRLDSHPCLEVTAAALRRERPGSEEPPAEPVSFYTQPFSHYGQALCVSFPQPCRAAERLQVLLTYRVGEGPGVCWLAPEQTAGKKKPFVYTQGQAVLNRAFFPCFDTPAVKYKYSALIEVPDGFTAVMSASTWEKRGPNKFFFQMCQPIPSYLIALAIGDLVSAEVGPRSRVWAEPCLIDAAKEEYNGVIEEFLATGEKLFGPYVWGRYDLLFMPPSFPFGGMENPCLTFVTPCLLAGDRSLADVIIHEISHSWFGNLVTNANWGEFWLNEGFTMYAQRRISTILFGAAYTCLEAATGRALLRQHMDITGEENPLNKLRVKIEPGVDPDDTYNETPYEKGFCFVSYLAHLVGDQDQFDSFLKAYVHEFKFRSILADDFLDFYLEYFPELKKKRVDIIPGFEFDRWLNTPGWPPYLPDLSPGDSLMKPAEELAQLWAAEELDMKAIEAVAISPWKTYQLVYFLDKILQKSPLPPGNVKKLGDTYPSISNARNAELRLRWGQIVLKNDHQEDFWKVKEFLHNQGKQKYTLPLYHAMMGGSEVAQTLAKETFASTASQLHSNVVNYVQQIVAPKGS
# Sequence of UniProt Q9H6H4 (Q9H6H4 whole entry, looked up): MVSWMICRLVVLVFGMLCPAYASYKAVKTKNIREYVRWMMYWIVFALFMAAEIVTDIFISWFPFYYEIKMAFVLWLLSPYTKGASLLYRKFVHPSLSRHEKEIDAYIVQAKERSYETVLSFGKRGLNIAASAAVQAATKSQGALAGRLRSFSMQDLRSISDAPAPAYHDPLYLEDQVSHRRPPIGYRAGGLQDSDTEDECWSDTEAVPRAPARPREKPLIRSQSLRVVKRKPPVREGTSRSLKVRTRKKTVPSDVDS
# Sequence of UniProt Q13796 (Q13796 whole entry, looked up): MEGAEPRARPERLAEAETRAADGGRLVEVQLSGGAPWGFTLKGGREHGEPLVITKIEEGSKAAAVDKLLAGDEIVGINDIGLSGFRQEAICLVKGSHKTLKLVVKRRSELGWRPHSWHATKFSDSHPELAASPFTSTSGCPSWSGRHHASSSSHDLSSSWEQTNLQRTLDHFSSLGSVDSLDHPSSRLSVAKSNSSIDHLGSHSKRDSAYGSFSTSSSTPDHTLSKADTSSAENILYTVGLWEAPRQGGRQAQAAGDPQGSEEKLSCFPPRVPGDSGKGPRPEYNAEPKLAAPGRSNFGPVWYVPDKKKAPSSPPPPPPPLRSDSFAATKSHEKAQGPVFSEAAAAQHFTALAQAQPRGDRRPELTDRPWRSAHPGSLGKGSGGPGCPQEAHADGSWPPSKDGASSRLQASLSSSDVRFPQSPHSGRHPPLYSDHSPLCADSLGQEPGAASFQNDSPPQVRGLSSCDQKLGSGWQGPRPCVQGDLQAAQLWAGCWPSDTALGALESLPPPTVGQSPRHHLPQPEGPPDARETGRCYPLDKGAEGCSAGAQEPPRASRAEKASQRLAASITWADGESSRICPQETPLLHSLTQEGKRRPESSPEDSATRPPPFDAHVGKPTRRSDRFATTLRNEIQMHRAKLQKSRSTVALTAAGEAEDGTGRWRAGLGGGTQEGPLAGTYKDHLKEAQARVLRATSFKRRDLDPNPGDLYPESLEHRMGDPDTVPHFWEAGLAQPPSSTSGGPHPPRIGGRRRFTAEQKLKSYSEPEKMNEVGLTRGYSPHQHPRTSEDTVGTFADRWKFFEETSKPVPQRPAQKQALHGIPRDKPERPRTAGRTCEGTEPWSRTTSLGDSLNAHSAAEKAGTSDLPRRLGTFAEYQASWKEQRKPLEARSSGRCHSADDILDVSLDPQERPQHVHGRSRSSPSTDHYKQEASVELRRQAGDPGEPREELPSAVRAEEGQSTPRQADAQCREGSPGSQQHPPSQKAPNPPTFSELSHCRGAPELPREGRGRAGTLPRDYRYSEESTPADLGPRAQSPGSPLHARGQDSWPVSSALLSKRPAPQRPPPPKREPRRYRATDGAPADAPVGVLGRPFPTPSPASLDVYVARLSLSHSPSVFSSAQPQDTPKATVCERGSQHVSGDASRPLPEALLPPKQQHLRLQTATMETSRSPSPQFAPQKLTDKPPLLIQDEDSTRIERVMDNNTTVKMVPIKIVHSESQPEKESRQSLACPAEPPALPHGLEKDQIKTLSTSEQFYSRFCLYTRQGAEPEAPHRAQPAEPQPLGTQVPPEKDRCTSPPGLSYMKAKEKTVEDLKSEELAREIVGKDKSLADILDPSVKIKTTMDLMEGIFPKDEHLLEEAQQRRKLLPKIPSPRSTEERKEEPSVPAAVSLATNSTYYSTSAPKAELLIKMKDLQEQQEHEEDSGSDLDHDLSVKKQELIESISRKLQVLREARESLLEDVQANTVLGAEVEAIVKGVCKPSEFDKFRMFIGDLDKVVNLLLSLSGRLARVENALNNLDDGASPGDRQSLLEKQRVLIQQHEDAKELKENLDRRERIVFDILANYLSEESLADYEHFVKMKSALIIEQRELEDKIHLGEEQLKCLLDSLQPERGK
# Sequence of UniProt P41440 (P41440 whole entry, looked up): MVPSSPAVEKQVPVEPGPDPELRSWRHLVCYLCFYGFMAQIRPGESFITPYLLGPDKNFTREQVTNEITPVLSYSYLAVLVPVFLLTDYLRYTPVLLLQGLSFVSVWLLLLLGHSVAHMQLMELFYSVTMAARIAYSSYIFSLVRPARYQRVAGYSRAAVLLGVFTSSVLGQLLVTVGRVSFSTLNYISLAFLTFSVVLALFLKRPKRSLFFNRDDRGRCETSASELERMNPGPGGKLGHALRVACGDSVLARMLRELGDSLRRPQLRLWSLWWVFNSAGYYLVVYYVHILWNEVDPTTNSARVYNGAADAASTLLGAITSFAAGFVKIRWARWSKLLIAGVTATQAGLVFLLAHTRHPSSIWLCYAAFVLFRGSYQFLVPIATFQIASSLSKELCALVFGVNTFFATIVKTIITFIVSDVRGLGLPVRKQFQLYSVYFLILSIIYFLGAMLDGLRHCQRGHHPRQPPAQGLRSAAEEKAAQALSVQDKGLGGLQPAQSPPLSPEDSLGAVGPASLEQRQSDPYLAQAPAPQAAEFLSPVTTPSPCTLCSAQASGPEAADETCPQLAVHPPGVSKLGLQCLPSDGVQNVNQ
# Sequence of UniProt Q8N0T1 (Q8N0T1 whole entry, looked up): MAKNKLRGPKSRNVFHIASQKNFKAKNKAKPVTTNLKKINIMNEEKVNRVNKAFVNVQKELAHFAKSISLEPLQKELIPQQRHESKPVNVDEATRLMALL
# Sequence of UniProt Q01974 (Q01974 whole entry, looked up): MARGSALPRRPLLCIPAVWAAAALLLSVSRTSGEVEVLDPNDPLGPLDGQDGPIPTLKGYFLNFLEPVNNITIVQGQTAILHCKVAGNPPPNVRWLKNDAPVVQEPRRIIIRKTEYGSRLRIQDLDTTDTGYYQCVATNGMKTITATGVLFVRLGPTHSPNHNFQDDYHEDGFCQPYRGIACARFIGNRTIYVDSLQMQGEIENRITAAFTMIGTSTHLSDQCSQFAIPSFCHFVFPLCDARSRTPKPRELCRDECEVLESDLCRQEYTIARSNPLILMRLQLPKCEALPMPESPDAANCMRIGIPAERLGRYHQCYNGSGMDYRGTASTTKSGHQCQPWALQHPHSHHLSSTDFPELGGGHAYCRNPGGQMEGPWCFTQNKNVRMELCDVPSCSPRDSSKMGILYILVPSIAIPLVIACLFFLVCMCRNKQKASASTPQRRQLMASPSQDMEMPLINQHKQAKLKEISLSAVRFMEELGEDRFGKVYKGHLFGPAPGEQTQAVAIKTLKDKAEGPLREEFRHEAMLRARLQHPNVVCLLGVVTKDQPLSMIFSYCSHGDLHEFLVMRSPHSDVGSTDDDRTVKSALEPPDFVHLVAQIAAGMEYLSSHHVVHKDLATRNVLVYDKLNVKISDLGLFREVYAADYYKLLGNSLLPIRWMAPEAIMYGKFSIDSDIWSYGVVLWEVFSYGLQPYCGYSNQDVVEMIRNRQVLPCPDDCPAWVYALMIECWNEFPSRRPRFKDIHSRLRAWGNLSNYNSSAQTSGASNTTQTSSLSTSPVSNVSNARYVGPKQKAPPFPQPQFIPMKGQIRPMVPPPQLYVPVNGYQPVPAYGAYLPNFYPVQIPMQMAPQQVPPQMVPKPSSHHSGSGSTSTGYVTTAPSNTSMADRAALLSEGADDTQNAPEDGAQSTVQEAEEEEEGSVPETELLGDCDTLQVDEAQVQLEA
Target,log2 fold change (saracatinib),log2 fold change (sotrastaurin),log2 fold change (alvocidib),log2 fold change (Tubastatin A),log2 fold change [1],log2 fold change (defactinib),log2 fold change (rucaparib),log2 fold change [2],log2 fold change (encorafenib),log2 fold change [3],log2 fold change [4],log2 fold change (filanesib),log2 fold change (zotarolimus),log2 fold change (idasanutlin),log2 fold change (alisertib),log2 fold change [5],log2 fold change (gefitinib),log2 fold change [6],log2 fold change (lapatinib),log2 fold change (pictilisib)
REEP4 (UniProt Q9H6H4),0.047,-0.068,0.034,0.018,-0.122,0.008,0.086,-0.014,-0.013,-0.01,-0.039,-0.072,-0.034,0.033,-0.07,-0.32 (active),-0.032,-0.031,0.121,-0.175
RPS2 (UniProt P15880),-0.058,0,0.25,0.059,0.064,0.261,0.153,0.081,0.07,0.042,-0.049,0.214,-0.013,0.114,-0.1,-0.027,-0.05,-0.184,0.094,-0.143
RB1 (UniProt P06400),0.026,-0.038,-0.885 (active),0.061,0.026,-0.176,-0.195,0.016,0.006,0.019,-0.028,-0.08,0.011,0,-0.016,-0.325 (active),0.006,0.052,0.025,0.033
RPL31 (UniProt P62899),-0.068,-0.003,0.294,0.147,0.096,0.282,0.238,0.121,0.088,-0.052,-0.084,0.277,-0.013,0.151,-0.118,-0.013,-0.075,-0.25,0.103,-0.092
ROR2 (UniProt Q01974),0.034,-0.071,-0.06,-0.025,-0.023,-0.107,-0.012,0.084,0.03,-0.121,-0.172,-0.017,0.082,0,-0.013,0.022,0.009,0.012,0.021,-0.079
RAD51 (UniProt Q06609),-0.013,0.004,-0.002,0.099,0.337 (active),0.027,-0.035,-0.011,0.005,-0.041,-0.057,0.003,-0.034,-0.072,0.041,-0.022,-0.07,0.012,-0.024,-0.02
RMC1 (UniProt Q96DM3),-0.002,-0.01,-0.105,0.007,0.014,-0.041,0.029,0.014,-0.013,-0.018,-0.002,-0.058,-0.015,-0.047,-0.059,-0.006,0.045,0.044,-0.029,-0.105
RAB3IL1 (UniProt Q8TBN0),0.007,-0.02,0.06,-0.02,0.023,-0.042,-0.005,0.001,-0.03,-0.022,-0.006,-0.003,-0.023,0,-0.115,0.07,0.033,0.038,0.001,-0.019
SCAF8 isoform 2 (UniProt Q9UPN6),-0.078,-0.09,-0.167,0.006,-0.085,-0.083,0.004,0.016,0.018,-0.06,0.026,0.002,0.022,-0.003,-0.027,0.048,0.058,0.015,-0.007,-0.055
SH3GLB2 (UniProt Q9NR46),-0.059,-0.08,-0.13,0.024,-0.048,-0.148,0.042,-0.02,0.029,-0.086,0.016,0.085,0.052,0.061,-0.011,-0.034,-0.004,-0.018,-0.04,0.025
SHROOM2 (UniProt Q13796),-0.118,0.128,0.071,0.283,-0.29,0.059,-0.049,0.08,-0.136,0.1,0.417,0.066,0.02,-0.045,-0.027,0.237,0.056,0.009,-0.188,0.226
RPP25L (UniProt Q8N5L8),-0.079,-0.087,0.061,0.026,0.062,0.002,-0.032,-0.158,0.014,0.058,0.107,0.012,-0.002,0.069,-0.093,-0.12,0.054,-0.068,0.042,-0.052
RCC1 isoform 2 (UniProt P18754),-0.076,-0.049,-0.234,0.164,-0.083,-0.224,-0.008,0.146,0.045,-0.07,0.106,-0.058,0.083,0,0.022,-0.038,0.087,0.021,0,-0.005
SLC19A1 (UniProt P41440),0.012,-0.173,0.06,-0.021,-0.035,-0.061,-0.179,-0.048,0.041,-0.003,0.047,-0.164,-0.106,0.023,-0.034,0.003,0,0.086,-0.066,-0.026
RNPEP (UniProt Q9H4A4),-0.02,-0.038,-0.106,0.064,0.034,-0.036,-0.004,0.04,-0.005,-0.041,0.008,-0.083,0.044,-0.02,-0.018,-0.009,-0.023,0,0.043,0.008
RBIS (UniProt Q8N0T1),0.054,-0.002,0.059,0.037,-0.026,0.058,-0.048,-0.037,0.022,0.03,-0.069,0.077,-0.075,0.061,-0.053,-0.018,-0.056,-0.012,0.012,-0.04
